# Bioassay records: PubChem BioAssay, National Center for Advancing Translational Sciences (NCATS)
# An excerpt weighted towards active compounds, which were near 19% of everything screened.
# TDP1 cell CPT: DT40-hTDP1 cell growth loss with CPT; chicken DT40 Tdp1-/-;hTDP1 cells + 20 nM CPT, ATP luminescence, 48 h; Potency, µM (titrated, usually from 46.2 µM), for the others: at the highest dose activity change, negative = growth inhibition, most hits filed as inhibitors; actives 12% (n = 420,000); also: nearly all actives have a fitted effect of over 55% in size
#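 Chicken DT40 Tdp1-/- cells complemented with human TDP1, 400 cells/well, exposed to compounds plus 20 nM camptothecin for at least 48 h at 37 C; viability read as ATP content by CellTiter-Glo luminescence.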
# VP16 counter: counter-screen for ROR gamma inhibitors: Gal4-VP16 reporter; Drosophila S2 Gal4-VP16 UAS-luciferase, luminescence, 20 h; Potency, µM (doses to about 53.6 µM), inactives show top-dose activity, negative = inhibition, actives largely listed as inhibitors; actives 3.5% (n = 310,000);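 also: Gal4-VP16 expression switched on by copper sulfate through the metallothionein promoter; nearly all actives have a fitted effect of over 50% in size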
# TDP1 inh: TDP1 (human) enzyme inhibition; Q9NUW8; recombinant TDP1, AlphaScreen DNA substrate cleavage; Potency, µM (series often up to 130 µM), inactives show at the top dose activity change, negative = inhibition, usual class: inhibitors; actives 0.28% (n = 350,000); AID 485290; also: nearly all actives have a fitted effect of over 40% in size
# Target sequence (Q9NUW8 whole entry, looked up): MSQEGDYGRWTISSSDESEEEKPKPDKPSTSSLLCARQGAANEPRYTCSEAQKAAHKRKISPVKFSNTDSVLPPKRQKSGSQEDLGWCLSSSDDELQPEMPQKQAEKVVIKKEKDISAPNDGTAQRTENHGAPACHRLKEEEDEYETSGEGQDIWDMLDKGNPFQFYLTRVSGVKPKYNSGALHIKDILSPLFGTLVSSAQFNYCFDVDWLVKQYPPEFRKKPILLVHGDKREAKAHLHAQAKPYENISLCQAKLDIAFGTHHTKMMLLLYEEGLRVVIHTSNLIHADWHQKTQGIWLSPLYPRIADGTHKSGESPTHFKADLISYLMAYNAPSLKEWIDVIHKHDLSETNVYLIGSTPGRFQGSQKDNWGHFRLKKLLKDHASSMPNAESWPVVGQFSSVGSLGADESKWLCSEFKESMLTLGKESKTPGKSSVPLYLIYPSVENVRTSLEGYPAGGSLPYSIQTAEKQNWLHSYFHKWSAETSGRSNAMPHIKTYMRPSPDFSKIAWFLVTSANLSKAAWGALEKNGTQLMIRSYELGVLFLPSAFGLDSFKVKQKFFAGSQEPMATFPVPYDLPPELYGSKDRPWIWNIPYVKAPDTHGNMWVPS
#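 AlphaScreen read-out: signal falls as enzyme removes the 3' tyrosine-FITC from a 5'-biotinylated DNA oligo (15 nM, 5 min, RT). Enzyme was E. coli-made recombinant Tdp1 at 1 nM, exposed to compound for 15 min beforehand; beads 10 ug/ml, 10 min.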
# DT40 TDP1 no CPT: qHTS for Inhibitors of human tyrosyl-DNA phosphodiesterase 1 (TDP1): qHTS in cells in absence of CPT | Potency, µM (titrated, usually from 46.2 µM), for inactives: top-dose activity change, negative = growth inhibition, usual class: inhibitors | actives 15% (n = 420,000) | DT40 Tdp1-/- hTDP1 cells, no CPT, ATP luminescence, 48 h; also: nearly all actives have a fitted effect of over 55% in size
#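 Cells were dispensed at 400 per well, compounds added by pin tool, plates incubated ≥48 hr at 37 °C, then CellTiter-Glo added for 30 min at room temperature before luminescence reading. Line: DT40 Tdp1-/- complemented with hTDP1; camptothecin omitted.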
# RORg inh: ROR gamma (mouse) transcription inhibition; P51450; Drosophila S2 Gal4-RORgamma UAS-luciferase reporter, 20 h; Potency, µM (top dose mostly 53.6 µM), for the others: top-dose activity change, negative = inhibition, actives largely listed as inhibitors; actives 5.4% (n = 310,000); also: nearly all actives have a fitted effect of over 60% in size
#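 ROR gamma transcriptional activity was tracked as Gal4-UAS luciferase output in stably transfected Drosophila Schneider cells, with compound added 1 hr before 700 uM copper sulfate induction and a 20 hr ambient-temperature incubation.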
# Starred values were filed as active, the others as inactive; ? = inconclusive; nt = no result given; ! = a repeat was not active; [ ] = dose if it differs, or a comment. Calls follow the shape of the dose curve; as a rule, active = well fitted curve in the direction sought with a large enough effect; inconclusive = small, poorly fitted or top-dose-only effect, or another doubt; inactive = no such curve, though single readings can be large; an effect the other way counts as inactive or inconclusive. % is scaled to controls: 0 for no effect and ±100 for the full control effect; potency is read from the fitted curve at half-maximal effect.
SMILES,TDP1 cell CPT,VP16 counter,TDP1 inh,DT40 TDP1 no CPT,RORg inh
O=C(NCCc1ccc(F)cc1)C(=O)NCC(c1ccco1)S(=O)(=O)c1cccs1 (stereo not given),?,nt,-8%,?,nt
C=CCn1c(C)cc(C(=O)COC(=O)C2CC(=O)N(Cc3ccccc3)C2)c1C (stereo not given),?,3%,5%,-17%,22%[10 µM]
Cc1nc(NCCc2cnc[nH]2)c2oc3ccccc3c2n1,-29%,-3%,3%,0%,2%
Cc1cc(NC(=O)CSc2nnc(-c3ccccc3)o2)no1,?,-1%,2%,23µM*,?
Cc1cc(C(=O)CCl)c(C)n1CCc1ccccc1,3.3µM*,-12%,4%,4.6µM*,17%
CCOC(=O)Cn1c(=NC(=O)C2COc3ccccc3O2)sc2cc(S(N)(=O)=O)ccc21 (stereo not given),?,-12%,8%,21µM*,10%
COC(=O)c1ccccc1S(=O)(=O)N(Cc1ccco1)Cc1cc2cc(OC)ccc2[nH]c1=O,?,12%,-1%,18µM*,11%
O=C(COC(=O)C1(c2ccc(Cl)cc2)CCCC1)NCc1ccco1,0%,2%,0%,-25%,5%
O=C(CSc1ccc(-c2cccnc2)nn1)N1CCCCC1,7%,-10%,1%,6%,-22%
Cc1ccc(-c2nnc(-c3ccccc3)c(N3CCOCC3)n2)cc1,?,-4%,7%,16µM*,0%
CSc1ccc(/C=C(\NC(=O)c2ccc(C)cc2)C(=O)NN)cc1,8%,-2%,nt,4%,-5%
CCOC(=O)CC1(CC)Oc2ccccc2N1S(=O)(=O)c1ccc(C)cc1 (stereo not given),23µM*,nt,nt,?,nt
N#CCSc1ccc(-c2nc3ccccc3[nH]2)cn1,?,-1%,2%,23µM*,23%
Cc1ccc(C(=O)N/N=c2\oc3ccccc3cc2C(N)=O)cc1,?,-6%,nt,-22%,-12%
Cc1ccc(-n2c(C)cc(/C=c3/sc4nc5ccccc5n4c3=O)c2C)cc1,16µM*,?,-7%,9.2µM*,?
CCn1c(-c2cc(Br)cc(OC)c2O)nc2cc(S(=O)(=O)N(C)C)ccc21,?,7.9µM*,5%,?,3.5µM*
C/C(N)=C(/C#N)C(=O)CSc1nc(C2CCCCC2)n(-c2ccccc2)n1,13µM*!,-2%,7%,?,14%
Cc1ccc(OCC(=O)Nc2ccc(F)cc2)cc1,-18%,21%,3%,-12%,34%
O=C(c1cc2c(=O)oc3ccccc3c2s1)N1CCN(c2cccc(Cl)c2)CC1,-20%,nt,3%,1%,nt
CSc1nnc2c3ccccc3n(CCc3ccccc3)c2n1,7.3µM*,3%,2%,16µM*,8%
CC(=O)Nc1ccc(S(=O)(=O)Nc2nc3ccccc3nc2Nc2ccc3ccccc3c2)cc1,?,-13%,-5%,?,?
COC(=O)[C@@]1(Cc2ccc(F)cc2)[C@H]2c3cc(C(=O)N(C)C)n(Cc4ccsc4Br)c3C[C@H]2CN1C(=O)c1ccccc1,?,1%,20%,?,13%
CCCCNC(=O)C(CC)Sc1nc2ccccc2c(=O)n1CCc1ccc(OC)c(OC)c1 (stereo not given),8.2µM*,nt,-1%,8.2µM*,nt
N=C1S/C(=C\c2ccccc2)C(=O)N1c1ccc(F)cc1,-18%,0%,2%,-24%,-31%
CCOC(=O)c1ccc(NC2=CC(=O)CC(c3ccco3)C2)cc1 (stereo not given),-13%,-10%[10 µM],-3%,?,35%
SMILES,TDP1 cell CPT,VP16 counter,TDP1 inh,DT40 TDP1 no CPT,RORg inh
CCCCCC(O)(c1ccc(OC)cc1)C(CN1CCOCC1)c1ccccc1 (stereo not given),16µM*,-6%,nt,10µM*,?
COc1cccc(NC(=O)CN(C)C(=O)c2ccc3c(c2)CC(c2ccccc2)OC3=O)c1 (stereo not given),?,nt,0%[56.1 µM],?,nt
c1ccc(-c2nnc(N3CCOCC3)nc2-c2ccccc2)cc1,16µM*,-3%,6%,?,?
COc1cc2nc(Nc3ccc(C)c(Cl)c3)nc(N)c2cc1OC,?,?,nt,?,-76%
COc1ccc(CN2CC(=O)N(c3ccccc3OC)C2=S)cc1OC,-27%,14%,nt,-16%,2%
CCOC(=O)C1CCN(C(=O)COc2cccc(C)c2)CC1,4%,0%,1%,-7%,-19%
Cc1cc(OCCN2CCN(S(=O)(=O)c3ccccc3F)CC2)ccc1C(C)C,21µM*,nt,-3%,16µM*,nt
COc1ccccc1N1CCN(C2CCCN(C(=O)c3csc(C)n3)C2)CC1 (stereo not given),-4%,-6%,2%,?,-4%
O=C1C=C(c2ccc(-c3ccccc3)c(F)c2)C[C@@H](c2ccc(F)cc2)C1,?,nt,0%,?,nt
O=C(COC(=O)c1cccc2ccccc12)NCCCc1ccccc1,-2%,-10%,-3%,-24%,-13%
O=C(N/N=C/c1ccc(N2CCOCC2)s1)c1ccccc1Br,12%,-7%,1%,-4%,11µM*
CCOC(=O)c1cnc2c(OC)cccc2c1N1CC(C)CC(C)C1 (stereo not given),12µM*,-23%,nt,7.3µM*,?
N#Cc1c(-c2ccccc2)c(-c2ccccc2)n(Cc2ccco2)c1NC(=O)c1cccs1,11µM*,-2%,3%,?,0%
COc1ccc(CC(=O)N2CCN(c3cccc(Cl)c3)CC2)cc1OC,?,-7%,nt,10µM*,?
CCOc1cc2[nH]c(=O)n(Cc3ccc(C(=O)N4CCN(c5cccc(Cl)c5)CC4)cc3)c(=O)c2cc1OCC,3.7µM*,nt,0%,2.6µM*,nt
O=C(O)c1ccc(S(=O)(=O)N2CCCC2)cc1,2%,-4%,nt,-4%,-10%
COc1cc(CNC2CCCCCC2)cc(OC)c1O,1%,-3%,-2%,-8%,-23%
COc1cccc2sc(N(CCCN(C)C)C(=O)c3sc4ccccc4c3Cl)nc12,?,-26%,5%,18µM*,-30%
C/C(CC(=O)NC(C)(C)C)=N\NC(N)=S,?,?,0%,?,11µM*
